11 molecules from ChEMBL document CHEMBL3988442, “University of Dundee, Small-Polar-MMV Screening Library” (2021) can be followed below.

SMILES strings stand for the structures. For some of these results: Measured potencies and affinities stand elsewhere.

Parameters in all cases: scale not given: direction of the effect not stated beside the values
The target of assay [1] is Protein translocase subunit SecA (Escherichia coli (strain K12)) (UniProt P10408). Description: Assay to Identify E. coli SecA ATPase Inhibitors. It counts as functional. Conditions: 30 µM.
Sequence of Protein translocase subunit SecA (Escherichia coli (strain K12)) (P10408 whole entry): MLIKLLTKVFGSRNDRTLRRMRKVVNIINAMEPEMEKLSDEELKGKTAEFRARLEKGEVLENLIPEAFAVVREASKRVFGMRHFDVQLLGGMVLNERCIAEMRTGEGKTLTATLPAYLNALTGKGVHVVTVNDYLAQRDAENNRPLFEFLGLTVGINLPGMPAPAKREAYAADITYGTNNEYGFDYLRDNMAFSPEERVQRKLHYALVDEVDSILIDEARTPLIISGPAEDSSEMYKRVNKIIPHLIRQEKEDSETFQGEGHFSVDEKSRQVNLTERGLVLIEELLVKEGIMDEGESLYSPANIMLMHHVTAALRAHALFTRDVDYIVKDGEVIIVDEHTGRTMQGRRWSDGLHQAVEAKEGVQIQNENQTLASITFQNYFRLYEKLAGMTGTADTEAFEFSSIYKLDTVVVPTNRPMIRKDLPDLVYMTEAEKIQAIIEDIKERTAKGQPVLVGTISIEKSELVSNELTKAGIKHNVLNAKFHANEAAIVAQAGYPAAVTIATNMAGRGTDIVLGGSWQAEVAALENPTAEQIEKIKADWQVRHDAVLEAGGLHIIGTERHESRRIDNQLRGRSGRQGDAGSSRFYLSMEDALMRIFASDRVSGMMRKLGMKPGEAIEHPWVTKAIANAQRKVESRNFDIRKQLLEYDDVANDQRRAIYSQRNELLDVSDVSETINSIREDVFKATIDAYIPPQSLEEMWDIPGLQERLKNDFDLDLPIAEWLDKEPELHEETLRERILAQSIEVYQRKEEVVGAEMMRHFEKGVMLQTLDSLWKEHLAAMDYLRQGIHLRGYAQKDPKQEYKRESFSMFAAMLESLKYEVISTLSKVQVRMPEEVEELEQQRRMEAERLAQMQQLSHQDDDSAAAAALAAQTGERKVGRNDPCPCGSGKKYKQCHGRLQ
The target of assay [2] is T1, Ubiquitin-activating enzyme e1, putative (Leishmania donovani (strain BPK282A1)) (UniProt E9BSI1).
T1 sequence (whole entry): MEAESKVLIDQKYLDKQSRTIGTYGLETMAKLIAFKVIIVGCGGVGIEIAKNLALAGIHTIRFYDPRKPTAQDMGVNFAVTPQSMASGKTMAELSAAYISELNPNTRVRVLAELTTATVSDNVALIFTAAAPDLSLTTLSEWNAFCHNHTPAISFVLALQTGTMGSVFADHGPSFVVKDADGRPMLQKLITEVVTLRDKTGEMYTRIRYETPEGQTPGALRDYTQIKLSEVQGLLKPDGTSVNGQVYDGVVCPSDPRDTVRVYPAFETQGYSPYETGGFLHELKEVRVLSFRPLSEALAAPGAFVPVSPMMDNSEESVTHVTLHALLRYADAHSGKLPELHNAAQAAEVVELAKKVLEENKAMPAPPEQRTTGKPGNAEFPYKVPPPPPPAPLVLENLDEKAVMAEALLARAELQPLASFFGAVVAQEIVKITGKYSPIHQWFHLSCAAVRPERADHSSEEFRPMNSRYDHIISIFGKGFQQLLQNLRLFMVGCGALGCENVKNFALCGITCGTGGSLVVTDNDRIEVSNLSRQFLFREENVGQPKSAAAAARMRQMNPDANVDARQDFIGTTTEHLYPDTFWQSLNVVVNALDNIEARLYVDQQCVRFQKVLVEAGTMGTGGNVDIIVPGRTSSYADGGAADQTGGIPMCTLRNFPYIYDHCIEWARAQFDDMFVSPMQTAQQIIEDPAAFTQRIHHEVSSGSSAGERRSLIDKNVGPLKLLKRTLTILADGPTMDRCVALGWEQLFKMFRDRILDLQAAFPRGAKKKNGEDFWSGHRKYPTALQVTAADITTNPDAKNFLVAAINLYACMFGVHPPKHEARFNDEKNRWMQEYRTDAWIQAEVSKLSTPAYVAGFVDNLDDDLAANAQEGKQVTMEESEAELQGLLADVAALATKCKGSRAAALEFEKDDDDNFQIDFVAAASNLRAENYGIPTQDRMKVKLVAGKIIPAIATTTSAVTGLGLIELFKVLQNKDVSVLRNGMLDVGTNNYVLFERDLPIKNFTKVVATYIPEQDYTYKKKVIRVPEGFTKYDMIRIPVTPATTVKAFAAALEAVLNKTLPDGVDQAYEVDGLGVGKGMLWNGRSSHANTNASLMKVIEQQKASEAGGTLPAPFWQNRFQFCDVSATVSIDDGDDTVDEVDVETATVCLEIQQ
Description: Leishmania donovani Ubiquitin Activating Enzyme (LdE1). It counts as functional. Conditions: 30 µM.

The target in assay [3] is AMP-activated protein kinase, AMPK (Homo sapiens) (UniProt P54646+O43741+P54619+Q9UGJ0+Q9Y478+Q13131+Q9UGI9). Description: AMP-dependent Kinase enzyme assay. An in vitro enzyme assay that detects ADP turnover that is directly proportional to AMPK activity. This uses naive AMPK that is activated during the assay with MK-8722. It counts as functional. Conditions: 30 µM.
For assay [4], the target named is Sialic acid-binding Ig-like lectin 9 (Homo sapiens) (UniProt Q9Y336). Description: Hs-Siglec9 ALPHAscreen SOP 20170721. As to conditions: 10 µM. (Alpha assays give light when donor and acceptor beads are brought close together.)
Sequence of Sialic acid-binding Ig-like lectin 9 (Homo sapiens) (Q9Y336 whole entry): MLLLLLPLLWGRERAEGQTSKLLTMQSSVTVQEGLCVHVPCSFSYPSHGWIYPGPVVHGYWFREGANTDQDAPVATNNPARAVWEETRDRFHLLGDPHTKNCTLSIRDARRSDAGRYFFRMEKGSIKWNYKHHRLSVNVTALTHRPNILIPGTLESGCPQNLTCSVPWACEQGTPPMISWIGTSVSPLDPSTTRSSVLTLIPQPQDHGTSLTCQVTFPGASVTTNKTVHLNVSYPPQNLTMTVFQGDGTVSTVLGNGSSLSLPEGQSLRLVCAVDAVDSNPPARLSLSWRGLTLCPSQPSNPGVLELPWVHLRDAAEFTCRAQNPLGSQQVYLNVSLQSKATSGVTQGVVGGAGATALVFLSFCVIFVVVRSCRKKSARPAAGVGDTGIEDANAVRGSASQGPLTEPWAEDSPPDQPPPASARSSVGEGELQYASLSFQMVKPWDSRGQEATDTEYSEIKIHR
Assay [5] relates to Trypanosoma cruzi. Description: Trypanosoma cruzi phosphomannomutase and mannose-1-phosphate guanylyltransferase assay. Type of assay: functional. Conditions: 10 µM.
In assay [6] the target is T2, Arginase-2, mitochondrial (Homo sapiens) (UniProt P78540).
T2 sequence (whole entry): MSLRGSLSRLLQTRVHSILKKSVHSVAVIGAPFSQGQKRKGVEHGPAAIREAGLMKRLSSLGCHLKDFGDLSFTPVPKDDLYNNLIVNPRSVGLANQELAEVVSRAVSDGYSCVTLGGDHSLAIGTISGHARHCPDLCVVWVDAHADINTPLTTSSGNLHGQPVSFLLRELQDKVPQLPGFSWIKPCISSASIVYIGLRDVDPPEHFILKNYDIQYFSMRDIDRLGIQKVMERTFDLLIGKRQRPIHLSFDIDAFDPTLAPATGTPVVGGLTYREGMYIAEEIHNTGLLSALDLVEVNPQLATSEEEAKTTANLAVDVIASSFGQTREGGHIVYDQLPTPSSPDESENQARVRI
Description: in vitro enzyme assay to detect the production of urea directly proportional to the activity of Arginase II. Note: in the data most compounds retested in dose-response had high values. Type of assay: functional. As to conditions: 33.3 µM.

Assay [7] has as its target T3, Proteasome subunit beta (Trypanosoma cruzi) (UniProt O96673).
T3 sequence (whole entry): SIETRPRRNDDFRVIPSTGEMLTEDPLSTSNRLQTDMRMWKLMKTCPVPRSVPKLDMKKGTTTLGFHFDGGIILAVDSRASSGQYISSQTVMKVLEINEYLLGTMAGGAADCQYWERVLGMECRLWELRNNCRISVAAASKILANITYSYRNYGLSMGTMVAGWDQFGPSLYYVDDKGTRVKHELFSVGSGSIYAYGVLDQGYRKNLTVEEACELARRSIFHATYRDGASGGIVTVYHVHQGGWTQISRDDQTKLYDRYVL
Description: Trypanosoma cruzi proteasome chymotrypsin-like activity (TcProtChymo) assay. Note: in the data most compounds retested in dose-response had high values. It counts as functional. Conditions: 9.37 µM.

For assay [8], the species on record is Homo sapiens. Description: To identify inhibition of the IFN signalling (Jak-Stat) pathway via expression of an eGFP reporter gene under the control of an IFN-stimulated response element (ISRE) containing MxA promoter. As to conditions: 30 µM. Type of assay: functional. Background: In a reporter assay the amount or activity of a reporter protein is the signal.

For assay [9], the target named is T4, Tyrosyl-tRNA synthetase, putative (Trypanosoma cruzi (strain CL Brener)) (UniProt Q4DSP6).
T4 sequence (whole entry): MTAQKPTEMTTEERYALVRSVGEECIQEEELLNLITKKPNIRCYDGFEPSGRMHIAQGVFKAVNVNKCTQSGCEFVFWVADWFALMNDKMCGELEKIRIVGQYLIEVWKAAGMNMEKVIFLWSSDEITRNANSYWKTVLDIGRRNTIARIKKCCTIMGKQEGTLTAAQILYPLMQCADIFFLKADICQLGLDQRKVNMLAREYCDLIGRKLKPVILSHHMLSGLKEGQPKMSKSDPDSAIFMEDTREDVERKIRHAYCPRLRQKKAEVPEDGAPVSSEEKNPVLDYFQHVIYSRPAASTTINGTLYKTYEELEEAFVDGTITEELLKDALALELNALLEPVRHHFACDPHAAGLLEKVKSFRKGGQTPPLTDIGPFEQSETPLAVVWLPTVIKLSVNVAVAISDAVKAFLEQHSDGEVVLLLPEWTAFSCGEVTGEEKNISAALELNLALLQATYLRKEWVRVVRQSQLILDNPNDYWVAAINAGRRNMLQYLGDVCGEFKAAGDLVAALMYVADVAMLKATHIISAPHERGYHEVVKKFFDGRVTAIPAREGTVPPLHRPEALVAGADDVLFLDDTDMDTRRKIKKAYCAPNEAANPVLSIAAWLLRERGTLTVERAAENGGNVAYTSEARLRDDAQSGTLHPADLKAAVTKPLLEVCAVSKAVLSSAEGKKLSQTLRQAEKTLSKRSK
Description: Trypanosoma cruzi tyrosyl tRNA synthetase (TcYRS) _High Tyrosine SOP. Note: in the data most compounds retested in dose-response had high values. It counts as functional. As to conditions: 30 µM.

In assay [10] the target is T4, Tyrosyl-tRNA synthetase, putative (Trypanosoma cruzi (strain CL Brener)). Description: Trypanosoma cruzi tyrosyl tRNA synthetase (TcYRS) SOP. As to conditions: 30 µM. Type of assay: functional.
In assay [11] the target is Chromo domain-containing protein 1 (Saccharomyces cerevisiae (strain ATCC 204508 / S288c) (Baker's yeast)) (UniProt P32657). Description: ScCHD-1 Enzyme Inhibition Assay. Note: in the data most compounds retested in dose-response had high values. It counts as functional. As to conditions: 30 µM.
Sequence of Chromo domain-containing protein 1 (Saccharomyces cerevisiae (strain ATCC 204508 / S288c) (Baker's yeast)) (P32657 whole entry, the tested form may be a part): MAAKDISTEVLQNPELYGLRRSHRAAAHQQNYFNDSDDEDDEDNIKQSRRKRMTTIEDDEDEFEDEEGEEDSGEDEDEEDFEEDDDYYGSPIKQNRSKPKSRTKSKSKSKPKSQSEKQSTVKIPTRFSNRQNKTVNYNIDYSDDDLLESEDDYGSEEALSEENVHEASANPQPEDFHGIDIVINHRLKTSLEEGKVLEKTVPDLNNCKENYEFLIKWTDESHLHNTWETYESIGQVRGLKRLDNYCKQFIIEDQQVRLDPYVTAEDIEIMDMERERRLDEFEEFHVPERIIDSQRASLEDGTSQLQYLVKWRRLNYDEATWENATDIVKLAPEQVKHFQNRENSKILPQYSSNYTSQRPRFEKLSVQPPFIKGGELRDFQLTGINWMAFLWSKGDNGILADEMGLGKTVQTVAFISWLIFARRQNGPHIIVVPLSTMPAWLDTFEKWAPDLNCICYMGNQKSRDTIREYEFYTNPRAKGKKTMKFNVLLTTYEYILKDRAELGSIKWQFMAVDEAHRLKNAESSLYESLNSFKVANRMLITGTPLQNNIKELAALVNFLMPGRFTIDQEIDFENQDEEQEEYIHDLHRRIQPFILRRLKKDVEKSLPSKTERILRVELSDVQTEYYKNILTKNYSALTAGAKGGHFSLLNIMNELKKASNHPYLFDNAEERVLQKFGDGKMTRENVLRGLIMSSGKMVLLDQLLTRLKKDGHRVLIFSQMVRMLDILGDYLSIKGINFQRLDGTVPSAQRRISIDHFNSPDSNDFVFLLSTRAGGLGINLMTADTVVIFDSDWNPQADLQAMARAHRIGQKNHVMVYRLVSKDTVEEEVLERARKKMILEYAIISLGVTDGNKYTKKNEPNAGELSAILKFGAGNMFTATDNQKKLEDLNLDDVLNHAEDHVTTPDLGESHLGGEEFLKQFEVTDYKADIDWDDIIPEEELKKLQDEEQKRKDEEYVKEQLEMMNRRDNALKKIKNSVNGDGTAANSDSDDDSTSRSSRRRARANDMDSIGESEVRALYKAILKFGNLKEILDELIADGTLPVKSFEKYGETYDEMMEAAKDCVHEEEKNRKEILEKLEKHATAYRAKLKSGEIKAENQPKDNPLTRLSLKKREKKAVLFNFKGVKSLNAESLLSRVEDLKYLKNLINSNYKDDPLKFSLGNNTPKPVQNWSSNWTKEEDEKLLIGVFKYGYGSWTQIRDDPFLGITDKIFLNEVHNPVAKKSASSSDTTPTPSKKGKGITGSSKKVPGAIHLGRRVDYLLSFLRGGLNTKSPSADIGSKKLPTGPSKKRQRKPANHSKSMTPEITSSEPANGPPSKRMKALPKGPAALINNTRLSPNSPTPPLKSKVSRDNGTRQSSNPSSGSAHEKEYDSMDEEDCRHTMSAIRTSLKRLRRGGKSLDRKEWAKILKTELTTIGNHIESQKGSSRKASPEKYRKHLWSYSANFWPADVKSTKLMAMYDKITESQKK

With `Cc1ccc(CNCc2nnc3n2CCCC3C(F)(F)F)s1` (stereo unspecified), the Percent Effect in [1] was -1.65%; in assay [2], 8%; in assay [3], -7.92%; in [4] it was 8.27%; in [5] it was 5.36%; in assay [6] it was 4.69%. For the same molecule, the Percent Effect in assay [7] is 18%; in assay [8], 11.4%; in assay [9], 9.29%; in [10], 21%; in [11], -5.37%.
For `N#Cc1ncn(CC(=O)Nc2cc(Cl)ccc2F)n1`, the Percent Effect in assay [1] is -7.02%; in assay [2], 13.7%; in assay [3], 6.62%; in assay [4] it was 0.779%; in assay [5] it was 1.59%; in assay [6], -4.79%. Also, the Percent Effect in assay [7] was 1.8%; in assay [8], -12.8%; in assay [9] it was 3.12%; in [10] it was 6.17%; in assay [11] it was 1.6%.
In the case of `O=C(Cc1ccsc1)N1CCCC(c2n[nH]c3nccnc23)C1` (stereo unspecified), the Percent Effect in [1] is -5.56%; in assay [2], 14.9%; in [3], 11.9%; in assay [4] it was -1.03%; in assay [5] it was 4.94%; in assay [6], -1.16%. Besides, the Percent Effect in [7] was 15.9%; in assay [8], 17.3%; in assay [9] it was 2.15%; in assay [10] it was 9.09%; in assay [11], -4.76%.
As to `Cc1nc[nH]c1CN1C[C@@H]2CC[C@H](C1)N(C(=O)CCNS(C)(=O)=O)C2`, the Percent Effect is -4.5% in assay [1]; -1.39% in assay [2]; -15.6% in [3]; 26.7% in [4]; 4.57% in assay [5]; 17.7% in [6]. Moreover, the Percent Effect in assay [7] is 3.33%; in assay [8], -7.69%; in [9] it was 5.26%; in assay [10], 7.69%; in [11], -4.5%.
`c1cnn(CCNCc2nnc(C3CC3)o2)c1`: the Percent Effect was -2.66% in assay [1]; 27.9% in assay [2]; -5.53% in [3]; -12.3% in assay [4]; 1.42% in [5]; -2.66% in assay [6]. Also, the Percent Effect was 9.91% in [7]; 11.1% in assay [8]; 7.39% in assay [9]; 24.1% in [10]; -13.5% in assay [11].
Regarding `O=C(CN1CCCCCCC1=O)NCc1ccccn1`, the Percent Effect in assay [1] was -1.09%; in assay [2], 5.48%; in [3] it was -2.69%; in assay [4], 1.29%; in assay [5], 2.78%; in assay [6], 2.4%. The Percent Effect in assay [7] is 1.46%; in assay [8], 0.819%; in assay [9], 5.21%; in assay [10], 11.1%; in assay [11], -5.16%.
Turning to `O=C(NCCS(=O)(=O)N1CCc2ccccc21)c1c(O)cc(F)cc1F`, the Percent Effect in assay [1] is -5.35%; in [2] it was 2.6%; in assay [3], -0.496%; in [4], -10.7%; in assay [5], 4.41%; in assay [6], -6.11%. Also, the Percent Effect in [7] was 8%; in assay [8], 4.49%; in assay [9] it was -12.4%; in assay [10] it was 0%; in [11], -23.1%.
In the case of `N#Cc1cn(C2CC2)c(=O)n(CC(O)c2ccc(OC(F)F)cc2)c1=O` (stereo unspecified), the Percent Effect in assay [1] was -5.26%; in [2] it was 15.8%; in assay [3], -4.7%; in [4], 7.1%; in [5], 6.01%; in assay [6], 0%. The Percent Effect is 11.2% in assay [7]; 3.44% in assay [8]; 0.49% in [9]; 17.1% in assay [10]; -12.4% in assay [11].
In the case of `CC(=O)N1CCCC1c1ccc(-c2c(C)noc2C)cn1` (stereo unspecified), the Percent Effect in assay [1] is 0.953%; in assay [2], -4.05%; in [3], 8.36%; in assay [4], 2.83%; in [5], -3.56%; in [6], 6.26%. The Percent Effect was 4.52% in assay [7]; 5.24% in [8]; -1.07% in assay [9]; -3.9% in assay [10]; 3.24% in assay [11].
Regarding `CC(C(=O)NCCOc1ccc2c(c1)OCO2)n1cncn1` (stereo unspecified), the Percent Effect in assay [1] is -1.18%; in [2], 20.2%; in assay [3], -6.18%; in assay [4] it was -3.69%; in assay [5] it was -2.17%; in assay [6], 6.08%. Also, the Percent Effect was 11.6% in [7]; -12.4% in [8]; 6.4% in [9]; 13.9% in assay [10]; -2.77% in assay [11].
On to `NC(=O)c1cnn2c1NCC(CNCCc1ccco1)C2` (stereo unspecified), for which the Percent Effect in [1] was -1.64%; in [2], 2.63%; in assay [3] it was 2.04%; in assay [4], -0.712%; in assay [5], -5.26%; in assay [6] it was 3.45%. Moreover, the Percent Effect is 8.86% in [7]; 7.72% in assay [8]; 2.45% in assay [9]; 7.32% in assay [10]; -1.74% in assay [11].
